# According to PMC6792352, “Limited Chemical Structural Diversity Found to Modulate Thyroid Hormone Receptor in the Tox21 Chemical Library” (Environmental Health Perspectives, 2019):
# Where a name gives a salt, the structure may show the parent alone.
# Tested on: thyroid hormone receptor (endogenous TRα and TRβ)
# Set-up: species or system GH3-TRE-Luc (rat pituitary); GH3-TRE-Luc luciferase reporter, antagonist mode against 1 nM T3, loss of signal, qHTS
# Conditions: read-out: Average AC50 (uM) GH3-TRE-Antag, antagonist mode, 1 nM T3, no GH3 cytotoxicity hit
row,Compound,AC50
1,COc1cccc(N)c1 [3-Methoxyaniline],80.8 µM
2,CCCCCCCC/C=C/CCCCCCCC(=O)OCCO [Polyoxyethylene monoleate],81.3 µM
3,COc1cc(CNC(=O)CCCC/C=C/C(C)C)ccc1O [Capsaicin],34.4 µM
4,CNCc1ccc(NC(=O)c2c[nH]c3c2C(=O)CCC3)cc1 [CP-409092],84.3 µM
5,CO[C@@H]1[C@H](OC(=O)NC(=O)CCl)CC[C@]2(CO2)[C@H]1[C@@]1(C)O[C@@H]1CC=C(C)C [o-(Chloroacetylcarbamoyl)fumagillol],4.57 µM
6,O=C(OCc1ccccc1)c1ccc(O)cc1 [Benzylparaben],> 50 µM
7,"O=C(Nc1ccc([N+](=O)[O-])cc1)Nc1ccc([N+](=O)[O-])cc1 [4,4'-Dinitrodiphenylurea]",0.491 µM
8,C=CC(=O)OCCOC(=O)CCC(=O)O [4-[2-(Acryloyloxy)ethoxy]-4-oxobutanoic acid],73 µM
9,CNC(=O)c1ccccc1Sc1ccc2c(/C=C/c3ccccn3)n[nH]c2c1 [Axitinib],0.777 µM
10,O=C1CCCCCCCCCCOCCCCO1 [12-Oxahexadecanolide],43.5 µM
11,NC(N)=NCc1cccc(I)c1 [3-Iodobenzylguanidine hemisulfate],16.3 µM
12,"O=C(O)c1snc(Cl)c1Cl [3,4-Dichloro-5-isothiazolecarboxylic acid]",51.4 µM
13,COc1ccccc1/C=C/C=O [trans-2-Methoxycinnamaldehyde],47.6 µM
14,CCCCCCCCCCCCCCCC(=O)OC[C@H](O)[C@H]1OC(=O)C(O)=C1O [Ascorbyl palmitate],> 50 µM
15,"CC1=NC(C)OC1C (stereo not shown) [2,4,5-Trimethyl-3-oxazoline]",> 90 µM
16,C=CC(=O)OCCC#N [2-Cyanoethyl prop-2-enoate],62.7 µM
17,OCc1c[nH]c2ccccc12 [Indole-3-carbinol],58.4 µM
18,CCO[Si](C)(CCCOCC1CO1)OCC (stereo not shown) [Diethoxy(methyl)[3-(oxiran-2-ylmethoxy)propyl]silane],62.6 µM
19,CCCCNc1ccc(C(=O)OCCN(C)C)cc1 [Tetracaine hydrochloride],11.2 µM
20,CN(CCOc1ccc(CC2SC(=O)NC2=O)cc1)c1ccccn1 (stereo not shown) [Rosiglitazone maleate],75.1 µM

row,Compound,AC50
1,Cc1ccc(-n2nc(C(C)(C)C)cc2NC(=O)Nc2ccc(OCCN3CCOCC3)c3ccccc23)cc1 [Doramapimod],45.9 µM
2,C=C1C[C@H]2[C@@H]3C=C(C)C4=CC(=O)CC[C@]4(C)[C@H]3CC[C@]2(C)[C@@]1(OC(C)=O)C(C)=O [Melengestrol acetate],26.6 µM
3,COc1ccc2nc(NC(=O)Nc3ccccc3)sc2c1 [Frentizole],11.4 µM
4,COc1ccc(O)cc1 [4-Methoxyphenol],> 50 µM
5,Cc1ccc(C(=O)C(C)CN2CCCCC2)cc1 (stereo not shown) [Tolperisone hydrochloride],> 50 µM
6,CCCCNc1ccc(C(=O)OCCN(CC)CC)cc1 [Depolipon],21 µM
7,"CCCCNC1CC(C)(C)NC(C)(C)C1 [N-Butyl-2,2,6,6-tetramethylpiperidin-4-amine]",60.2 µM
8,"CC(=O)c1c(C)cc(C(C)(C)C)cc1C [4'-tert-Butyl-2',6'-dimethylacetophenone]",48.7 µM
9,NC(=O)N(O)[C@@H]1COc2cc(OCc3ccccc3)ccc21 [SB202235],85 µM
10,CC(C)OC(=O)OCOP(=O)(CO[C@H](C)Cn1cnc2c(N)ncnc21)OCOC(=O)OC(C)C [Tenofovir disoproxil fumarate],24.9 µM
11,O=C1OC(OC(=O)c2cccnc2Nc2cccc(C(F)(F)F)c2)c2ccccc21 (stereo not shown) [Talniflumate],9.92 µM
12,"CCN(C(=O)N(CC)c1ccccc1)c1ccccc1 [N,N'-Diethylcarbanilide]",45.9 µM
13,Cc1cc(O)c2c(c1)C(=O)c1cccc(O)c1C2=O [Chrysophanic acid],40.7 µM
14,C/C=C1\C(=O)C[C@H]2[C@@H]3CCC4=CC(=O)CC[C@]4(C)[C@H]3CC[C@]12C [Guggulsterone Z],39.2 µM
15,C=CC[C@]1(O)CC[C@H]2[C@@H]3CCC4=CC(=O)CCC4=C3C=C[C@@]21C [Altrenogest],11.8 µM
16,CCCCNc1c(C(=O)OCC)c(C)nc2c1cnn2CC [Tracazolate hydrochloride],42.6 µM
17,Clc1ccc(C2(Cn3cncn3)CC(Br)CO2)c(Cl)c1 (stereo not shown) [Bromuconazole],72.5 µM
18,CO/C=C(/C(=O)OC)c1ccccc1COc1cccc(C(F)(F)F)n1 [Picoxystrobin],0.276 µM
19,"Cc1ccc(C(C)c2ccc(C)c(C)c2)cc1C [1,1-Bis(3,4-dimethylphenyl)ethane]",70.8 µM
20,"O=C(c1ccc(O)cc1O)c1ccc(O)cc1O [2,2',4,4'-Tetrahydroxybenzophenone]",39.2 µM
